Sequences and labels used below:
B1: chr19:38730201:38730298:+|3pUTR|ENSG00000130402|msi1_unk|FALSE|overlapping (ssRNA)
RNA: GGGAGUUCUACAGUCCGACGAUCCAGAGAAUUACUAUUUACUUUAUUAACUUACGGAUUUAUUAUAUAAAUAUAUAUUCACCUAGCAACAUAUCUCUGCCGUCUCUCCUGCUCUCAUAAUGAAGACAUAGCCGAUUCUCUGCCCAACAGAGGAUUGAGCAUCA
B2: chr19:38730201:38730298:+|3pUTR|ENSG00000130402|msi1_unk|total|mutant (ssRNA)
RNA: B1 RNA with U83C, A84C, U128C, A129C
B3: chr7:20410151:20410448:+|3pUTR|ENSG00000105855|msi1|FALSE|unique (ssRNA)
RNA: GGGAGUUCUACAGUCCGACGAUCACUAGUGUCGUUGUAGCACUUUACUGUAAUAUAUAACUUAUUUAGAUCAGCAUAGAAUGUAGAUCCUCUGAAGAGCACUGAUUACACUUUACAGGUACCUGUUAUCCCUACGCUUCCCAGCAACAGAGGAUUGAGCAUCA
B4: chr12:66123492:66123593:-|3pUTR|ENSG00000139233|msi1|FALSE|unique (ssRNA)
RNA: GGGAGUUCUACAGUCCGACGAUCAUGCUACCCAAUAUCCAGUUAUAAUCAGGCCUCAACGUUCUGUCAGGUAUUAAUAUGGUUAGAAUUGUUCUUACAACUGGUAAUUAUAGUCAAUAGAGAUAAAACAGAUGAUGUACUGACCAACAGAGGAUUGAGCAUCA
B5: chr3:58425360:58425463:+|3pUTR|ENSG00000168297|unk|FALSE|unique (ssRNA)
RNA: GGGAGUUCUACAGUCCGACGAUCAGACAGCUCCUAGAAACAUUCCUCUUACAGUUCAUUUCUCUAAAGCAUUUUCUGAUUCUUAGAUAACUCCAAUUUUUGCUACCUUUAUCUUAGACAUUAACACUAUAGCCCAAAGCAUAGCAACAGAGGAUUGAGCAUCA
B6: ENSG00000154556:stop:overlap|stop_codon|ENSG00000154556|stop_codon|NA|stop_codon (ssRNA)
RNA: GGGAGUUCUACAGUCCGACGAUCCUUCUUCCCCAUCAAGAGCAAAAGUUACUCAGGGCUCAACGGCAACCCCUCCAGUGAGUUAGAUUACUGUAGCACUUACAGACAGCACUUGGAUGUCCCUCGGGACUCACCAAGAGCCAUCAACAGAGGAUUGAGCAUCA
B7: chr19:18196783:18197469:-|three_prime_utr|ENSG00000105649|control|control|control (ssRNA)
RNA: GGGAGUUCUACAGUCCGACGAUCACUACCCGGGCCUGACCCGGCCCCUACCAGCCACGGGCACAAGACCCCUGCUCCUGACUUAGCCCGUCACCCUUAUUUAUUAUUGUAGCUAUUUAUUUAUUUAUUGAAGAUGUCCCCCAGCAACAGAGGAUUGAGCAUCA
B8: chr12:66123492:66123593:-|3pUTR|ENSG00000139233|msi1|total|mutant (ssRNA)
RNA: B4 RNA with U83C, A84C, U110C, A111C, U117C, A118C
B9: chr16:66721972:66722075:-|3pUTR|ENSG00000135720|unk|FALSE|unique (ssRNA)
RNA: GGGAGUUCUACAGUCCGACGAUCUUUUUAAUUCAGUUUUUUAAAAAAACAAAUGUAUUGUGGCUUCCAGUUACCAGGUUGUCUAGGUAAUGACAGUAAACUGACUGUAGAAUGAUAAUUGUGGUAUAGUGACCAAUAGAUGCCCAACAGAGGAUUGAGCAUCA
B10: chr11:613205:613595:-|three_prime_utr|ENSG00000185507|control|control|control (ssRNA)
RNA: GGGAGUUCUACAGUCCGACGAUCCUGCACGUUCCUAUACGGCCCCCCAGACCCAGCUGUCCGGGCCACAGACCCCCAGCAGGUAGCAUUCCCCAGCCCUGCCGAGCUCCCGGACCAGAAGCAGCUGCGCUACACGGAGGAACUCAACAGAGGAUUGAGCAUCA
B11: chr4:56461171:56461272:+|3pUTR|ENSG00000128050|msi1|FALSE|bound_elsewhere (ssRNA)
RNA: GGGAGUUCUACAGUCCGACGAUCCUUCUGUAACCACAGUGACUACAAGUAGUUCUUUCUCUAUUGAAUUAUUAGGUCCAGAAUAGAAGAUGUCAUUGUACACUUUAUUUCCCUCACACUGUGUUAUGCUCUGAUGUGCUAUGCCAACAGAGGAUUGAGCAUCA
B12: chr7:20410151:20410448:+|3pUTR|ENSG00000105855|msi1|total|mutant (ssRNA)
RNA: B3 RNA with U26C, A27C, U37C, A38C, U66C, A67C, U76C, A77C, U83C, A84C
B13: ENSG00000115216:stop:overlap|stop_codon|ENSG00000115216|stop_codon|NA|stop_codon (ssRNA)
RNA: GGGAGUUCUACAGUCCGACGAUCACAAGUUCAAUUUUGCCAGGAACAGUACCCUCAACUCAGCCGCUGUCACCGUCUCCUCUUAGAGCUCACUCGGGCCAGGCCCUGAUCUGCGCUGUGGCUGUCCCUGGACGUGCUGCAGCCCAACAGAGGAUUGAGCAUCA
B14: chr11:13729208:13729309:+|3pUTR|ENSG00000197601|unk|FALSE|unique (ssRNA)
RNA: GGGAGUUCUACAGUCCGACGAUCAAAGUUGGUAGAUAUUUGAUUCUUCAUUUUUUGUUUUUUUCAUUAGUUGAAGUGGGUUUUAGUUUUGUUUAAAAUUAUAACCAGCGUAUUUUCACAUCAUUCUGUAAGUUAAAUGAUAUCCAACAGAGGAUUGAGCAUCA

Changes are numbered by the printed parent chain. The full ranking holds about 5,800 sequences; the median of “enrichment r” is about 0.54, and the highest 2% start at about 16. The sample holds the highest values, similar sequences and a random draw of the others, so the mix is not that of the screen.

Sequence of MSI1 full-length (Q61474 whole entry): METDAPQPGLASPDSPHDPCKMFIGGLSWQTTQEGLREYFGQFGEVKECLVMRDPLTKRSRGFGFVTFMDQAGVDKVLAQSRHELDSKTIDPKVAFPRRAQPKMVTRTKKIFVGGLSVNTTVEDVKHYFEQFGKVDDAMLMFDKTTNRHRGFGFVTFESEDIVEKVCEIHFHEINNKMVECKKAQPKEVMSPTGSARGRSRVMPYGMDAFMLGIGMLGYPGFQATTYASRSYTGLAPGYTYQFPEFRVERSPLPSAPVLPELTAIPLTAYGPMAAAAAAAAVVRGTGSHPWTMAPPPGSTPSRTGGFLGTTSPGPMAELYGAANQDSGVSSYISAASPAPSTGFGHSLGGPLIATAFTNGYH

This assay has as its target MSI1 full-length (mouse, UniProt Q61474 1-362). Nature of the assay: nsRBNS (natural sequence RNA bind-n-seq); RBNS binding buffer (assumed for nsRBNS): 25 mM Tris pH 7.5, 150 mM KCl, 3 mM MgCl2, 0.01% Triton X-100, 500 ug/ml BSA, 20 U/ml SUPERase-In, 4 C; UNK is unkempt and MSI1 is Musashi-1; names of the RNAs are library labels; protein concentration not given here; high values mean tight binding.
As to B1, the binding signal turned out to be 39.3 enrichment R.

On to B2, for which the binding signal worked out at 5.81 enrichment R.

For B3, the binding signal is 16.1 enrichment R.

B4: the binding signal is 17.7 enrichment R.

For the molecule B5, the binding signal turned out to be 8.08 enrichment R.

Molecule B6 came in with a binding signal of 0.595 enrichment R.

The molecule B7 yielded a binding signal of 48.8 enrichment R.

Take B8: the binding signal is 0.303 enrichment R.

On to B9, for which the binding signal is 9.43 enrichment R.

For B10, the binding signal is 0.649 enrichment R.

For the molecule B11, the binding signal stood at 1.03 enrichment R.

For B12, the binding signal was determined as 0.529 enrichment R.

Consider B13, for which the binding signal is 0.763 enrichment R.

As for B14, the binding signal turned out to be 1.97 enrichment R.

Values taken from publication PMC12136788.
